# Data from PubChem BioAssay AID1347165 (National Center for Advancing Translational Sciences (NCATS), 2019).
# Screen size: about 220,000 compounds; about 5,700 (2.6%) were called active. Another 18% or so got no clear call; they are omitted. Calls follow the shape of the dose curve; as a rule, active = well fitted inhibition curve with a large enough effect; inconclusive = small, poorly fitted or top-dose-only effect; inactive = no such curve, though single readings can be large or run the other way. The full list was thinned out, with actives kept by preference.
# Target: Lysine-specific demethylase 5B (Homo sapiens) (UniProt Q9UGL1)
# Sequence (Q9UGL1 whole entry, looked up): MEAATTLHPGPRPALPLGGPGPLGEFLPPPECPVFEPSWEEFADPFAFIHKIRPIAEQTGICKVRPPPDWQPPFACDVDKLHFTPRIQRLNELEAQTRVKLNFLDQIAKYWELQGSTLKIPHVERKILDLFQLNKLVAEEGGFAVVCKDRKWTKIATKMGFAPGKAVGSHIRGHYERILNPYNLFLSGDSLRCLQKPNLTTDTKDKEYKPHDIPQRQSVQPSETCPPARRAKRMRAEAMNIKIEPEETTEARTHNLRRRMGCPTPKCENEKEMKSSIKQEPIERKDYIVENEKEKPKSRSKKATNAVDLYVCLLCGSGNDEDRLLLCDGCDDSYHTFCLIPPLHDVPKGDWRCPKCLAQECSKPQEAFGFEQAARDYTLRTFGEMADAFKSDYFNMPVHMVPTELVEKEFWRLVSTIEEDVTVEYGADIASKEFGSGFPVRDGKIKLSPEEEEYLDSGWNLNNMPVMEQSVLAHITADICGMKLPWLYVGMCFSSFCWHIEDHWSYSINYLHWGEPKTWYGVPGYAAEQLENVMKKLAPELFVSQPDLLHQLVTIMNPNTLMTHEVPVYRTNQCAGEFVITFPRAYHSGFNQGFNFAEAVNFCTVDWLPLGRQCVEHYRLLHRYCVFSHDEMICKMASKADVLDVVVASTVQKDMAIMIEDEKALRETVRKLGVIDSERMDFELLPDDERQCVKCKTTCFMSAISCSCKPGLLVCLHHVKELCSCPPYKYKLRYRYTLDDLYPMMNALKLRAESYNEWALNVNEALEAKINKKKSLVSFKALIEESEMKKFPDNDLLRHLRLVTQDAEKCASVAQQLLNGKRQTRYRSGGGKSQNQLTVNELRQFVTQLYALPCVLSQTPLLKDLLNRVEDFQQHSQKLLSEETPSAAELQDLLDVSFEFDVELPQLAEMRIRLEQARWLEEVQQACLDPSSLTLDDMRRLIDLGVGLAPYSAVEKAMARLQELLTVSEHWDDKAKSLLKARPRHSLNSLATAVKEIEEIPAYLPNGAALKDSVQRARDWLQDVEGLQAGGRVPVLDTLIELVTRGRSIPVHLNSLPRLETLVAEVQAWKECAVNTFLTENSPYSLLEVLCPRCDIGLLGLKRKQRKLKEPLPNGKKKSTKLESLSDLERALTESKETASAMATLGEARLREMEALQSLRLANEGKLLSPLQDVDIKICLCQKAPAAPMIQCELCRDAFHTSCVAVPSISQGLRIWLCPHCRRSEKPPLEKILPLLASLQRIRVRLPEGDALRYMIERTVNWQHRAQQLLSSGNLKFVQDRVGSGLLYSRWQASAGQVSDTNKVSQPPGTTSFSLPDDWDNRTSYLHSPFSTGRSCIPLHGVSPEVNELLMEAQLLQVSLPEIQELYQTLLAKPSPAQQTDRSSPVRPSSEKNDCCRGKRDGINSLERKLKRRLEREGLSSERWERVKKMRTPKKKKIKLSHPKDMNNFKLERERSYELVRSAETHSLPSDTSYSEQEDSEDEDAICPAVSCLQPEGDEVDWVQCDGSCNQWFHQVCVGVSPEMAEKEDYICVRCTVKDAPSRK
# Test: Primary screen for KDM5B Histone Demethylases FDH-coupled qHTS; also: nearly all actives have a fitted effect of over 70% in size; as to activity change, negative = inhibition: 0% is about no effect
# Details: FDH-coupled NADH fluorescence (FDH is formaldehyde dehydrogenase); series mostly up to 57.7 µM; activity change, negative = inhibition: at the top concentration
# Outline: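 Coupled FDH/NAD⁺ fluorescence readout. KDM5BΔAP 200 nM final; compound titration, 10 min RT preincubation; substrate mix 12.5 µM H3K4me3, 25 µM 2-OG, 50 µM Fe(II), 100 µM ascorbate, 0.25 mM NAD⁺, 0.25 U/mL FDH; ΔRFU over 30 min.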
# Potency is read from the fitted curve at half-maximal effect.
SMILES,"activity change, negative = inhibition",Potency
COC(=O)[C@H](C)NC(=O)C12CC3CC(CC(C3)C1)C2,16.7% (inactive),–
CC(C)C(Nc1ccc([N+](=O)[O-])cn1)c1ccc(Cl)cc1 (stereo unspecified),-3.31% (inactive),–
O=C(NCc1ccc(Cl)nc1)c1cnn2ncccc12,–,31.6 µM (active)
O=C(NCC1CC1)c1nc2c(o1)CCN(Cc1cccc(F)c1F)CC2,-26.9% [at 86.2 µM] (inactive),–
Cn1c(COc2ccccc2Cl)nnc1SCCn1cccn1,21% (inactive),–
O=C(CCc1cccs1)N(CC1CCOC1)C1CC1 (stereo unspecified),16.4% (inactive),–
CCOc1cccc2cc(-c3cc(=O)oc4cc(OC(=O)N5CCOCC5)ccc34)c(=O)oc12,-7.16% (inactive),–
O=C(C1NCCc2[nH]cnc21)N1CCc2nnc(-c3ccccc3)n2CC1 (stereo unspecified),-24.4% (inactive),–
CCC(C(=O)NCCn1ccn2nc(-c3ccc(F)cc3)cc2c1=O)c1ccccc1 (stereo unspecified),-11.3% (inactive),–
O=C(NCc1ccc(Cl)nc1)c1cn2c(n1)CN(C(=O)c1cccnc1)CC2,-15.4% [at 115 µM] (inactive),–
O=C(NCC1CC1)c1nc2c(o1)CCN(CCc1ccccc1)CC2,-23.1% [at 86.2 µM] (inactive),–
O=C(NCCc1c[nH]c2ccc(Cl)cc12)c1ccccc1,-16.9% (inactive),–
COc1ccc(CNC(=O)N[C@@H]2CN(c3ccncn3)C[C@H]2CN(C)C)cc1,-21% (inactive),–
Cc1cc(C(=O)N2CCC3(CC2)CC(C(=O)N2CCOCC2)N(C)C3)nn1C (stereo unspecified),9.57% (inactive),–
COc1cccc2c1CCN=C2C[C@H]1CN(C(=O)C(C)(C)C)CC[C@H]1CC(=O)O,–,35.5 µM (active)
COc1cccc(CC(=O)NC2CCN(c3cc(-c4ccc(F)cc4)[nH]n3)C2)c1 (stereo unspecified),–,7.94 µM (active)
O=C(NC1CCN(c2cc(C(F)(F)F)ncn2)CC1)c1ccc(F)cc1,9.96% (inactive),–
COc1nccnc1NC1CCN(C(=O)CCc2c(C)noc2C)CC1,–,31.6 µM (active)
COc1ccccc1-c1cc(-c2cn[nH]c2)c2cncn2c1,-2460% [at 115 µM] (inactive),–
COc1ccc(C(C)=O)cc1CSCc1coc(-c2ccc(C)cc2)n1,-2.24% (inactive),–
CCC(C)NC(=O)c1ccc(NC(=O)CC2SC(N3CCCCC3)=NC2=O)cc1 (stereo unspecified),18.7% (inactive),–
Oc1ccc(/C=C(/Cl)c2ncc(-c3ccc(F)cc3)o2)cc1,-3.78% (inactive),–
CN1CCN([C@H]2CCN(C(=O)Cc3cccc(O)c3)C[C@H]2CCCO)CC1,-8.3% (inactive),–
COc1ccc2c(C)c(CC(=O)NCc3ccco3)c(=O)oc2c1,-963% (inactive),–
Cc1cnc(CC2CCN(C(=O)c3cccc4[nH]ccc34)CC2)n1CC1CC1,–,22.4 µM (active)
O=C(NC/C(=N/NC(=O)c1cccnc1)c1ccccc1)c1ccccc1,-10% (inactive),–

SMILES,"activity change, negative = inhibition",Potency
COc1ncccc1Nc1ncc(-c2ccccc2)c2c1OCC2,-642% [at 86.2 µM] (inactive),–
COc1ccccc1C(=O)N1CCN(c2cc(C(F)(F)F)ncn2)CC1,-12.6% (inactive),–
COc1cccc(NC(=O)C2(C#N)CCCC2)c1,12.7% (inactive),–
COc1cccc(CC(=O)NC2CCN(c3cn[nH]c(=O)c3)CC2)c1,-1.04% (inactive),–
OCc1cccc(-c2cc(C3=CCOCC3)c3cncn3c2)c1,–,31.6 µM (active)
O=S(=O)(NCCc1csc2nc(-c3ccccc3)nn12)c1cc(Cl)ccc1Cl,5.42% (inactive),–
Cc1ccc2nc(NC(C)(C)CO)nc(-c3ccccc3)c2c1,120% (inactive),–
COCCNC(=O)c1cnc2n[nH]c(-c3ccccc3OC)c2n1,-15.1% [at 86.2 µM] (inactive),–
O=C1CCN(C(=O)c2ccc3ccccc3n2)CCCCCCN1,-0.0005% (inactive),–
COc1ccccc1NC(=O)CSC1=Nc2ccccc2C2=NC(CC(=O)NCc3cccs3)C(=O)N12 (stereo unspecified),-5.93% (inactive),–
Cc1ccncc1C(=O)N1CCC(Cn2c(C)cnc2-c2cccnc2)CC1,-18.9% (inactive),–
O=C(Nc1ccc(F)cc1)C1=C(N2CCCC2)c2ccccc2S1(=O)=O,-3.03% (inactive),–
COc1ccc2c(c1)OCC(C(=O)N1CCCN(c3ncccn3)CC1)C2 (stereo unspecified),–,25.1 µM (active)
CC(c1nc(-c2cccs2)no1)N(C)Cc1ccc(F)cc1F (stereo unspecified),12.1% (inactive),–
O=C(CSc1ncc(CO)n1Cc1ccc(F)cc1)NCc1ccc2c(c1)OCO2,13.1% (inactive),–
Cc1ccc(C)n1-c1c(C(=O)NCCN2CCOCC2)sc2ncccc12,-13.7% (inactive),–
Cc1ncsc1C(=O)NCc1ccc(N2CCCCCC2)nc1,11.7% (inactive),–
COc1ccc(OC2CCN(C(C)=O)CC2)c(C(=O)N(C)Cc2ccc3nccnc3c2)c1,-11.7% (inactive),–
NCc1ccccc1-c1cccc(C(F)(F)F)c1,-5.98% [at 149 µM] (inactive),–
CCOc1ccc(-c2nc(S(=O)(=O)c3ccc(F)cc3)c(NC)o2)cc1,13.1% (inactive),–
NC(=O)Cn1ccc2cc(OCC3CCN(C(=O)C4CCCC4)CC3)cnc21,–,35.5 µM (active)
CN1CCN(c2oc(-c3ccccc3)nc2S(=O)(=O)c2ccc3c(c2)OCCO3)CC1,13.1% (inactive),–
CC(C)C(=O)N1CC(=O)Nc2ccc(F)cc2C1c1ccc(F)cc1 (stereo unspecified),18.1% (inactive),–
CC(=O)c1ccc(N2CCN(C(=O)CCNC(=O)Cn3ccc4ccccc4c3=O)CC2)cc1,-4.99% (inactive),–
Cn1cccc1CN1CCC2(CC1)CNc1ccccc1[S+](=O)([O-])N2,-25.4% (inactive),–
O=C(NCCc1ccc(Cl)cc1)c1ccc2nccn2c1,–,112 µM (active)

SMILES,"activity change, negative = inhibition",Potency
CCC(=O)Nc1ccc(Cl)cc1C,-3.1% (inactive),–
COc1cccc(NC(=O)Cn2c(=O)cc(C)c3c(C)nn(-c4cccc(F)c4)c32)c1,10.7% (inactive),–
Cc1noc(-c2cccn3c(CNC(=O)CCc4ccccc4)nnc23)n1,–,22.4 µM (active)
COc1cccc(-c2cc(C(=O)NCc3cc(C)on3)c3c(c2)N(C)CCO3)c1OC,–,28.2 µM (active)
CCCCCCCCNS(=O)(=O)/C=C/c1cc(C)ccc1CNC(=O)OC(C)(C)C,-5.34% (inactive),–
Cc1nc2ccc(C(=O)NCCCOCC3CC3)cc2nc1C,3.23% (inactive),–
COc1c(CNCc2cccnc2N2CCOCC2)c(C)nn1C,-5.58% (inactive),–
Cc1ccc(-c2ccc3nnc(CNC(=O)c4ccccn4)n3n2)cc1,–,31.6 µM (active)
CCOc1ccc(CC(=O)N2CCC(C3CCN(C(=O)NC)CC3)C2)cc1 (stereo unspecified),4.36% (inactive),–
S=C(NCCc1ccc(Cl)cc1)Nc1ccc(Oc2ccccc2)cc1,3.85% (inactive),–
CN(Cc1nccn1C)C(=O)c1cc(CN2CCC(Cc3ccccc3)CC2)on1,-7.68% (inactive),–
O=C(CCNC(=O)c1cnccn1)Nc1ccccc1Cc1ccccc1,6.99% (inactive),–
O=C(N[C@@H]1CN(Cc2cccnc2)C[C@H]1CO)c1cccnc1,-2.06% (inactive),–
CCOc1cccc(CN2CCC3(CC2)CN(C)CC3COC)c1 (stereo unspecified),–,14.1 µM (active)
CNC(=O)[C@@H]1CN(Cc2cccc(OC)c2)C[C@H]1CO,-15.8% (inactive),–
COCCOCC(=O)N1CCC2(CC1)c1[nH]c3ccc(OC)cc3c1CCN2C,–,28.2 µM (active)
Cc1[nH]c2ccccc2c1C(=O)C(=O)NC1CCS(=O)(=O)C1 (stereo unspecified),-13% (inactive),–
CCCCCC1CC(COc2ccccc2)OC1=O (stereo unspecified),26.8% (inactive),–
CCCOCCCNC(=O)c1c(C)noc1-c1cc(OC)c(OC)c(OC)c1,–,28.2 µM (active)
Cc1noc(C)c1CCCNC(=O)c1ccc(N(C)C2CCOC2)nc1 (stereo unspecified),1.14% (inactive),–
Cc1cc(C)cc(C(=O)NC2CCN(c3cnn(C)c(=O)c3)CC2)c1,-4.03% (inactive),–
COc1cccc(-c2ccc(F)c(C(N)=O)c2)c1OC,-22.1% (inactive),–
Cc1ccc(N2CCN(C(C(=O)O)c3c[nH]c4cc(NC(=O)C(C)C)ccc34)CC2)c(C)c1 (stereo unspecified),10.2% (inactive),–
COc1cccc(NC(=O)c2csnn2)c1,-29.2% (inactive),–
CCc1nc2ccc(C(=O)NCCCN(CC)CC)cc2nc1CC,-4.96% (inactive),–
CC(Sc1nc(CN2CCOCC2)nc2ccccc12)C(=O)NC1CCCCCC1 (stereo unspecified),23.1% (inactive),–

SMILES,"activity change, negative = inhibition",Potency
COc1ccc(S(=O)(=O)NCCOc2ccccc2)cc1F,-1.73% (inactive),–
O=C(CSc1nc(-c2ccc(F)cc2)cc(C(F)(F)F)n1)NC1CCCC1,7.5% (inactive),–
COCCn1c(-c2cccc(OC)c2)cnc1NC(=O)NCCc1ccccc1,-4.88% (inactive),–
COc1cccc(NC(=O)O[C@@H]2CO[C@H]3[C@@H]2OC[C@@H]3Nc2nccc(-c3cccs3)n2)c1,–,15.8 µM (active)
CC(=O)c1ccccc1NC(=O)CCc1ncc(-c2c(F)cccc2F)o1,-23.2% (inactive),–
CC(C)C(NC(=O)Cc1ccc(N2CCCC2=O)cc1)c1nc2ccccc2[nH]1 (stereo unspecified),0.833% (inactive),–
O=S(=O)(c1cccs1)N1CCn2cccc2C1c1ccccc1F (stereo unspecified),-17.1% (inactive),–
O=C(NCc1ccnc2[nH]ccc12)c1ccccn1,5.45% [at 86.2 µM] (inactive),–
CSc1ccccc1N=Cc1ccc(Cl)c(Cl)c1,29.7% (inactive),–
Cc1cccc(-c2noc([C@@H]3Cc4nc[nH]c4CN3C(=O)CCC(=O)O)n2)c1,-20.1% [at 86.2 µM] (inactive),–
O=C(c1nc(-c2ccsc2)c2cnccn12)N1CCCC1,–,35.5 µM (active)
O=C(NNC(=O)C1CCC1)c1ccccc1,26.8% (inactive),–
CC(C)(C)c1ccc(C(=O)N2C[C@@H](CO)[C@H](c3ccccn3)C2)cc1,11.8% (inactive),–
COc1ccc(-c2onc(C)c2C(=O)NCc2ccc3c(c2)OCO3)cc1,-8.26% (inactive),–
CC(C)NC(=O)CN(C)CC(O)COc1ccc(Cl)cc1 (stereo unspecified),-11.6% (inactive),–
Cc1cc(C)n(CC(=O)N2CCCC3(C2)Nc2cccnc2NC3=NC2CCCC2)n1 (stereo unspecified),–,28.2 µM (active)
Cc1nc(N(C)C)ncc1C(=O)N[C@@H]1CCOC[C@H]1Oc1ccccn1,–,25.1 µM (active)
Cc1cc(=O)oc2cc(OCC(=O)NCC(C)(c3ccccc3)c3ccccc3)ccc12,-25% (inactive),–
CCN1CCN(C(=O)Cn2nc(C)c3sc(-c4ccccc4)nc3c2=O)CC1,–,22.4 µM (active)
C=CCN1CCN(C(=O)C2CCCN(C(=O)c3ccccc3)CCC(=O)NCC2)CC1 (stereo unspecified),12.5% (inactive),–
Cc1cc(N)n(CC(=O)N[C@@H]2COCC[C@@H]2OCc2c(C)noc2C)n1,-15.9% (inactive),–
Cc1nc2sc3c(c2c2nc(-c4ccc(O)cc4)nn12)CC(C)(C)OC3,-15.1% (inactive),–
CCCCCOC(=O)COc1ccc2c(=O)c(Oc3cccc(C)c3)c(C(F)(F)F)oc2c1,-13.5% (inactive),–
